In the library only some 1.3% were active in any assay of this set; here they are far more common.
PGC1a acetyl inh = inhibitors of PGC1a acetylation signal, primary screen, cell-based, U2OS, AlphaScreen, inhibitor mode | AlphaScreen anti-acetyl-lysine; with virally co-expressed GCN5 acetyltransferase | inhibition, % at 15.6 µM | 0.17% of 350,000 active;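 active means every replicate shows inhibition of at least 40%; inconclusive means mean inhibition at least 40% but some replicate below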;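 further: 0% = neutral control wells and 100% = positive control wells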
Statin myotox sup = suppressors of statin myotoxicity in C2C12 myotubes, primary screen, cell-based, single point, plate reader; C2C12 myotubes + simvastatin, ATP luminescence, 48 h; scaled: DMSO 0, geranylgeraniol control 100; rescue of ATP level, % at 7.49 µM; 0.78% of 330,000 active; AID 602340, 2012;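 active means mean ATP rescue above about 67%, or every replicate alone reaching that limit, limit read from the data, passing the limit was not always enough; inconclusive means no clear call, values can overlap the other calls; inactive means mean under the limit and some replicate under it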;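 further: myotubes were challenged with 10 µM simvastatin during compound exposure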
AI-2 QS modul = Vibrio harveyi AI-2 quorum sensing modulators, primary screen, JMH597 strain, luminescence/OD600 ratio. AID 2094, 2009. Vibrio harveyi JMH597 AI-2 luminescence/OD600 ratio, 9 h; active compounds read low; strain lacks LuxN and CqsS sensors; 0 = neutral-control median. 0.4% of 300,000 active. activity change, % at 7.5 µM; in the data active means activity change below about -75%, passing the limit was not always enough; inconclusive means no clear call, values can overlap the other calls;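 further: luminescence divided by OD600 gain over 9 h not by final OD600 alone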
HIF activator = HIF pathway transcriptional activators, primary screen, cell-based, U2OS HRE-luciferase, luminescence | 0.32% of 300,000 active | U2OS HRE-luciferase reporter; normalized: DMSO 0%, desferrioxamine 100% | AID 1910, 2009 | activation, % at 7.5 µM (by protocol);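 active means mean activation of at least 10% of the iron chelator positive control signal, with at least half of replicates also reaching 10%; inconclusive means mean and replicate majority disagree about reaching 10%; inactive means mean and most replicates under 10%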
Rce1 inh = yeast Rce1p protease inhibitors, primary screen, biochemical, fluorescence, cell-free homogeneous; yeast membranes, quenched prenylated peptide cleavage fluorescence; calls only; 0.27% of 290,000 active; CAAX prenyl protease 2 (Saccharomyces cerevisiae (strain ATCC 204508 / S288c)), Q03530;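 active means fall in fluorescence gain of 50% or more versus controls, with final raw signal at or below 3038400; inconclusive means same 50% fall but final raw signal above 3038400; inactive means fall in fluorescence gain under 50%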;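 further: plate controls were neutral control wells for no effect and wells lacking membranes for full effect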
Target sequence (Q03530 whole entry, looked up): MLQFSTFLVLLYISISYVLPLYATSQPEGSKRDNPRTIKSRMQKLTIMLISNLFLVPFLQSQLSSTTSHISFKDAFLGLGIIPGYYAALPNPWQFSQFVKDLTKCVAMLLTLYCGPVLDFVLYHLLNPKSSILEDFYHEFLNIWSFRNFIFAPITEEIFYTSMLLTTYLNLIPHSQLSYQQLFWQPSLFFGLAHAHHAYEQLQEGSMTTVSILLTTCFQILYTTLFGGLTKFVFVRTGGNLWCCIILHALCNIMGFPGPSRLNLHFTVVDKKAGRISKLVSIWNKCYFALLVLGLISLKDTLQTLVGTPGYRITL
JMH597 growth = Vibrio harveyi growth inhibition, confirmation, counter-screen for AI-2 quorum sensing project, JMH597 strain, OD600 absorbance. shares compounds with AI-2 QS modul. 9 h; lacks LuxN and CqsS sensors. growth inhibition, % at 7.5 µM. 1% of 750 active. AID 2726, 2010;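 active means every replicate shows growth inhibition above 50%; inconclusive means at least half, but not all, replicates pass that cutoff; inactive means fewer than half of replicates pass it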
BB721 const-QS lum = luminescence inhibition in constitutive-on V. harveyi, confirmation, counter-screen for LuxS inhibitor project, strain BB721, luminescence readout; shares compounds with AI-2 QS modul; Vibrio harveyi BB721 luminescence, 9 h; inhibition, % at 7.5 µM; 95% of 750 active; AID 2727, 2010;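 active means inhibition above about 80% in every replicate, not just on average, limit read from the data; inconclusive means at least half of replicates past the limit, but not all; inactive means fewer than half of replicates past the limit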
BB721 growth rt = growth inhibition of V. harveyi BB721, confirmation, cytotoxicity control for AI-2 quorum sensing inhibitors, strain BB721, absorbance OD600; shares compounds with AI-2 QS modul; 3% of 750 active; Vibrio harveyi BB721 growth, 9 h; growth inhibition, % at 7.5 µM;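 active means every replicate shows growth inhibition above 50%; inconclusive means at least half but not all replicates above 50% inhibition; inactive means under half of replicates above 50% inhibition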
JMH597 AI-2 mod = Vibrio harveyi AI-2 signaling luminescence modulation – JMH597 strain, confirmation; inhibition, % at 7.5 µM; shares compounds with AI-2 QS modul; Vibrio harveyi JMH597 AI-2 quorum sensing luminescence, 9 h; luxN and CqsS knockout, AI-2 only; 97% of 750 active; AID 2736, 2010;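 active means every replicate shows more than 75% inhibition of signal versus neutral control wells; inconclusive means half to three quarters of replicates exceed 75% inhibition; inactive means fewer than half of replicates exceed 75% inhibition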
* marks the source's active call; other numbers are inactive results; i = inactive; ? = inconclusive; . = no result given.

SMILES	PGC1a acetyl inh	Statin myotox sup	AI-2 QS modul	HIF activator	Rce1 inh	JMH597 growth	BB721 const-QS lum	BB721 growth rt	JMH597 AI-2 mod
Cc1cccc(OCC(=O)Nc2cc(C)ccc2O)c1	-26	113*	-85*	1	i	34	96*	29	97*
CC(COc1ccc(C(C)C)cc1)NC(=O)c1ccc(Br)o1 (configuration not stated)	.	-2	-83*	0	i	-16	88*	3	93*
COCC(=O)N1CC2(CCN(C(C)=O)CC2)c2c([nH]c3cc(OC)ccc23)[C@@H]1CO	3	.	.	.	.	.	.	.	.
O=C(NNc1nc(-c2ccc(Br)cc2)cs1)c1ccco1	.	-3	-85*	0	i	63*	95*	69*	97*
Cc1ccc(CNC(=O)/C=C/c2ccc(Br)o2)cc1	.	.	-94*	0	i	23	99*	?	99*
O=C(CN1C(=O)c2ccccc2C1=O)Nc1cccnc1	.	7	-82*	0	i	1	93*	-17	94*
Clc1ccc(SCc2cc(N3CCOCC3)nc(-c3ccccn3)n2)cc1	10	.	29	0	i	.	.	.	.
CO[C@@H]1CN(C)C(=O)c2ccc(NC(=O)c3ccc(-c4ccccc4)cc3)cc2OC[C@@H](C)NC[C@H]1C	0	.	.	.	.	.	.	.	.
COC(=O)c1ccc(NC(=O)CN2C(=O)c3ccccc3S2(=O)=O)cc1	-2	-3	-90*	1	i	17	96*	4	97*
COC(=O)c1ccc(Oc2ccc(C(C)(C)C)cc2)c([N+](=O)[O-])c1	-9	.	?	0	i	32	84*	?	91*
COc1ccc2c3c([nH]c2c1)[C@@H](CO)N(C(=O)Nc1ccc(F)cc1)CC31CCN(S(=O)(=O)c2cccs2)CC1	-11	.	.	.	.	.	.	.	.
C[C@H]1CN([C@@H](C)CO)C(=O)Cc2cc(N(C)C)ccc2O[C@@H]1CN(C)C(=O)Nc1ccc(C(F)(F)F)cc1	4	34	.	.	.	.	.	.	.
COc1ccc(OC)c(-c2nnc(SCC(=O)N3CCCc4ccccc43)o2)c1	4	14	10	0	i	.	.	.	.
Cc1ccccc1OCCC(=O)Nc1ccc(F)c(Cl)c1	.	1	-93*	0	i	22	97*	31	98*
Oc1ccc(C[C@@H]2CNC(=S)N2CCCCC2CCCCC2)cc1	-19	-10	-92*	3	i	1	92*	-20	96*
Nc1nc(NCc2ccccc2)nc(-c2ccccc2)n1	.	6	-82*	0	i	-25	87*	-37	92*
CC(C)c1ccc(O)c(NC(=O)c2cncc(Br)c2)c1	11	2	-94*	1	i	8	98*	32	98*
COc1ccc(CCNC(=O)c2cc(C(C)C)on2)cc1OC	.	-5	32	0	i	.	.	.	.
Clc1nc(-c2ccccc2)ncc1Oc1ccccc1	-8	4	-85*	1	i	18	97*	22	98*
CC(C)CCNc1ncnc2c1nnn2Cc1ccccc1	5	-4	.	2	.	.	.	.	.
Cc1ccc(C)c(S(=O)(=O)NCc2ccc3c(c2)OCO3)c1	.	7	-14	0	i	.	.	.	.
COc1ccc(/C=N/Nc2ccc(C(=O)O)cc2)c(OC)c1OC	10	-31	-92*	1	i	0	95*	-7	96*
COc1cccc(C(=O)Nc2ccc3c(c2)C(=O)N(C)[C@@H]2CC[C@@H](CC(=O)NCc4ccccc4F)O[C@H]2CO3)c1	0	-3	.	.	.	.	.	.	.
CC(C)Oc1ccc(NC(=O)C2CCCNC2=O)cc1 (configuration not stated)	15	-6	?	0	i	-7	89*	-3	93*
COc1cc(Br)cc(/C=C/c2ccc3cccc(O)c3n2)c1OC	.	-14	4	0	i	.	.	.	.
SMILES	PGC1a acetyl inh	Statin myotox sup	AI-2 QS modul	HIF activator	Rce1 inh	JMH597 growth	BB721 const-QS lum	BB721 growth rt	JMH597 AI-2 mod
Cc1ccc(-c2ccc(/C=N/NC(N)=S)o2)cc1	1	.	-87*	3	i	24	90*	?	92*
CCc1ccc(OCC(=O)Nc2ccncc2)c(Br)c1	5	-9	-81*	13*	i	30	?	-22	100*
CC(C)c1ccc(S(=O)(=O)N2CCN(C(=S)NCc3ccco3)CC2)cc1	-8	.	-96*	0	i	32	100*	-39	100*
COc1ccc2c3c([nH]c2c1)[C@H](CO)N(Cc1ccc(Cl)cc1)CC31CCN(Cc2ccccc2)CC1	2	.	.	.	.	.	.	.	.
Cc1ccc(C2(C)NC(=O)N(CC(=O)NC(=O)NCCC(C)C)C2=O)cc1 (configuration not stated)	.	8	-85*	2	i	-14	90*	-38	95*
CC1CC(=O)N(CC(=O)Nc2ccc(Br)cc2)c2ccccc2S1(=O)=O (configuration not stated)	3	0	-83*	0	i	-15	96*	-17	97*
O=C(/C=C/c1ccccc1[N+](=O)[O-])Oc1ccccc1	.	.	-81*	0	i	-9	79*	14	88*
C[C@H]1CCCCO[C@@H](CN(C)Cc2ccc(C(=O)O)cc2)[C@@H](C)CN([C@@H](C)CO)C(=O)c2cc(NC(=O)Nc3ccccc3)ccc2O1	5	-51	.	.	.	.	.	.	.
